Screening data deposited in PubChem BioAssay by several laboratories.
Only some compounds are listed: those with a hit (about 3.7% of all), similar ones and a draw of the others.
tim10-1 inh: growth inhibitors of tim10-1 mutant yeast, primary screen, luminescence, uHTS | S. cerevisiae tim10-1 ts strain growth, BacTiter-Glo, 24 h | inhibition, % at 20 µM | 330,000 compounds, 2.2% hits;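 active means inhibition of at least 40%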;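 further: mutant grown at 25 °C; 0% = DMSO wells with yeast and 100% = wells holding no yeast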
tim23-1 inh: growth inhibitors of tim23-1 mutant yeast, primary screen, luminescence, uHTS; 330,000 compounds, 1.3% hits; S. cerevisiae tim23-1 growth, BacTiter-Glo luminescence, 24 h; inhibition, % at 20 µM;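 active means growth inhibition of the mutant yeast at or above 50%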;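 further: temperature-sensitive mutant grown at 25 °C; plate controls were DMSO-treated mutant yeast for no effect and medium wells lacking yeast for full effect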
NALP3 yeast inh: NALP3 inflammasome inhibitors in reconstituted yeast, primary screen, luminescence, uHTS. Yeast reconstituted NLRP3/ASC/caspase-1, beta-gal luminescence, 24 h. inhibition, % at 10 µM. 330,000 compounds, 0.39% hits. AID 2825, 2010;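 active means inhibition of 50% or more; inactive means inhibition below 50%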;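 further: plate controls were induced DMSO wells for no effect and uninduced yeast grown without galactose for full effect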
PfHsp90 yeast 2: growth inhibition of PfHsp90-expressing yeast, primary screen, antimalarial PfHsp90 inhibitor project, S. cerevisiae, BacTiter-Glo luminescence, single point, set 2. BacTiter-Glo ATP, 48 h; yeast lacking PDR1 and PDR3 efflux regulators. inhibition, % at 9.4 µM. 310,000 compounds, 0.32% hits. AID 504621, 2011;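 active means every replicate shows inhibition above about 80%, whatever the replicate mean, limit read from the data; inconclusive means mean inhibition reaches the set limit but some replicate falls short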;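 further: 0% = DMSO neutral controls and 100% = 20 µM radicicol positive controls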
TIM10 inh: growth inhibitors of isogenic TIM10 control yeast, primary screen, counter-screen for tim10-1 yeast inhibitor project, luminescence, uHTS; 330,000 compounds, 1.4% hits; S. cerevisiae TIM10 strain growth, BacTiter-Glo luminescence, 24 h; AID 463195, 2010; inhibition, % at 10 µM;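 active means inhibition of 40% or more at the single tested concentration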;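 further: wild-type TIM10 isogenic control strain grown at permissive 25 °C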
NALP3 yeast conf: NALP3 inhibitors retested in yeast, confirmation, luminescence, single concentration. AID 435006, 2010. shares compounds with NALP3 yeast inh. inhibition, % at 10 µM. 1,300 compounds, 81% hits. yeast expressing human NALP3; in the data active means inhibition above about 48%
Casp1 ASC ctr: CASP1-PYCARD signaling inhibition in yeast, confirmatory test, counterassay for NLRP3 inhibitor program, one-dose; shares compounds with NALP3 yeast inh; yeast expressing Caspase-1-ASC, luminescence counter screen; inhibition, % at 10 µM; 1,000 compounds, 66% hits
NALP3 yeast rt: NALP3 inhibitors in yeast, repeat test, confirmation, luminescence, single concentration, retest. shares compounds with NALP3 yeast inh. yeast expressing human NALP3, luminescence read-out. inhibition, % at 10 µM. 1,000 compounds, 53% hits
* marks the source's active call; other numbers are inactive results; ? = inconclusive; · = no result shown. Unless noted, no stated cut-off is given here; in the data, active means inhibition above about 50%; inactive means the rest.

SMILES	tim10-1 inh	tim23-1 inh	NALP3 yeast inh	PfHsp90 yeast 2	TIM10 inh	NALP3 yeast conf	Casp1 ASC ctr	NALP3 yeast rt
COc1cccc(NC(=O)c2cnc(SC)nc2)c1	2	12	69*	18	-4	72*	68*	58*
c1ccc2n[nH]nc2c1	·	·	·	5	·	·	·	·
CC(=O)c1c(C)[nH]c(C(=O)NCC2CCCCC2)c1C	-2	5	22	-2	-6	·	·	·
Cc1[nH]c2ccc(C(=O)N3CCN(c4ccccn4)CC3)cc2c1C	30	23	5	-6	20	·	·	·
c1ccc(Oc2cc(-c3ccccc3)ncn2)cc1	15	25	52*	-9	1	47	71*	55*
O=C(CSc1nnnn1-c1ccc(Cl)cc1)N1CCc2ccccc2C1	33	43	56*	19	25	70*	78*	85*
Cc1c(C(=O)N2c3ccccc3CC2C)oc2ccccc12 (stereo not given)	25	27	12	-9	16	·	·	·
Cc1ccc(C(=O)NNC(=O)c2n[nH]c(=O)c3ccccc23)cc1C	0	-16	18	-28	8	·	·	·
COc1cc(S(=O)(=O)N2CCCC2)c(C)cc1C	15	12	60*	12	-28	77*	58*	43
CC1=NN(c2nc(N)nc(/C(C#N)=C/c3ccc([N+](=O)[O-])o3)n2)C(C)(C)C1	·	·	·	8	·	·	·	·
O=C(c1ccccc1)c1cccc(C(=O)c2ccccc2)c1	11	29	56*	25	-3	58*	54*	51*
COc1cc2ccccc2cc1C(=O)N1CCN(c2ccccn2)CC1	7	32	52*	-30	4	87*	62*	76*
COc1ccc(/C=C/C(=O)NCCSCc2ccco2)cc1OC	8	15	10	4	10	·	·	·
O=C(c1ccc(F)cc1)n1ccc(-c2cnc(-c3ccccc3)s2)n1	-6	19	73*	-11	1	57*	12	-1
NCCc1nnc(SCc2ccccc2Cl)o1	-15	1	73*	4	-6	73*	70*	72*
CCOC(=O)c1ccc(N2C(=O)CC(N3CCN(Cc4ccccc4)CC3)C2=O)cc1 (stereo not given)	28	26	21	5	8	·	·	·
COc1ccc2cc(-c3ccccc3)c(=O)oc2c1	-12	28	63*	14	-24	75*	68*	63*
CCOc1cc(Br)cc(/C=N/NC(=O)c2cccnc2)c1O	-3	44	24	8	-28	·	·	·
O=C(CNc1ccc2ccccc2c1)N/N=C/c1ccncc1	18	22	12	5	19	·	·	·
O=C(CCCCCNC(=O)N1CCn2c1nc1ccccc12)NCc1ccccc1Cl	7	18	12	11	3	·	·	·
C=CCN1C(=O)C2(NNc3ccccc3O2)c2ccccc21 (stereo not given)	1	36	17	-8	34	·	·	·
COc1ccc(/C=C/C(=O)N(Cc2cccs2)C2CCS(=O)(=O)C2)cc1 (stereo not given)	18	11	5	9	17	·	·	·
CC(C)(C)[C@@H]1C=C(C(=O)N2CCOCC2)O[C@H](OCc2ccc(CO)cc2)C1	-8	0	14	-16	10	·	·	·
O=C1c2cccc3cccc(c23)C(=O)N1CC1CCN(CC(O)COc2ccc3ccccc3c2)CC1 (stereo not given)	-91	-73	24	19	37	·	·	·
CC(C)N(Cc1ccccc1)C(=O)C1CCCN(c2ncnc3c2nc2n3CCCCC2)C1 (stereo not given)	31	25	19	19	10	·	·	·
SMILES	tim10-1 inh	tim23-1 inh	NALP3 yeast inh	PfHsp90 yeast 2	TIM10 inh	NALP3 yeast conf	Casp1 ASC ctr	NALP3 yeast rt
COCc1cc(N2CCOCC2)nc(SCc2ccc(Cl)cc2)n1	-7	9	58*	12	9	47*	68*	43
CCOC(=O)C1=Nc2ccccc2C1=[N+]=[N-]	14	36	82*	122*	-29	89*	97*	87*
O=C(Nc1ccc(-c2nc3ccccc3o2)cc1)C1CCCO1 (stereo not given)	22	43	55*	34	25	72*	60*	41
O=C(/C=C/c1cccs1)c1cc(Cl)ccc1O	35	26	-23	-17	40	·	·	·
Cc1cc(F)ccc1S(=O)(=O)N(CC(=O)N1CCOCC1)CC(=O)N1CCOCC1	-10	-4	1	·	-5	·	·	·
O=C(NC1CCN(S(=O)(=O)c2cccc(Cl)c2)CC1)C1CCCCC1	-14	4	53*	-1	0	56*	25	20
CC1=CC(C)(C)NC(=S)N1c1ccc(N(C)C)cc1	·	·	·	11	·	·	·	·
Cc1cc(N2CCN(C)CC2)nc2ccc(NC(=S)N3CCC4(CC3)OCCO4)cc12	11	0	-6	-6	1	·	·	·
COC(=O)Nc1nc(-c2ccccc2)c(C(=O)c2ccc(Cl)cc2)s1	5	1	10	-4	0	·	·	·
CCn1c(-c2cc(-c3ccc(OC(C)C)cc3)nc3ccccc23)n[nH]c1=S	39	42	54*	·	30	37	·	·
CC1CCN(c2ncnc3c2cnn3-c2ccccc2)CC1	8	26	53*	-18	14	60*	47	38
C/C(=N\NC(=S)Nc1cccc(C)c1)c1ccco1	32	-12	53*	-17	34	27	·	·
Clc1ccc2nc(CSc3nc4ccccc4o3)cn2c1	-5	14	57*	-8	19	73*	69*	60*
Cc1ccc(-n2c(SCC(=O)NCc3ccco3)nc3c(sc4ccccc43)c2=O)cc1	4	1	9	-24	-4	·	·	·
COC(=O)c1ccc(-c2nc3ccccc3[nH]2)cc1	-82	11	63*	25	-9	38	·	·
CN(CCc1ccccc1)C(=O)c1ccc(NC(=O)Cc2ccc(NC(=O)C3CCCN(C(=O)c4ccccc4)C3)cc2)cc1 (stereo not given)	·	·	·	12	·	·	·	·
COC(=O)Nc1ccc(SCC(=O)c2cccc([N+](=O)[O-])c2)cc1	7	23	54*	6	1	63*	58*	41
COc1ccc(-c2cc3nc4n(c(=O)c3s2)CCCCC4)cc1	23	35	27	-13	27	·	·	·
